From PubChem BioAssay (Tox21)
Results filed as inconclusive are left out. Unmarked numbers belong to inactive results. The source made the active and inactive calls. The call rests on the fitted dose curve; in most records, active means well fitted inhibition curve with a large enough effect in the repeat runs; inconclusive means weak or mixed curves; inactive means no such curve, though single readings can be large or run the other way.

Molecular target: Cytochrome P450 2C19 (Homo sapiens) (UniProt P33261)
Experiment: Cytochrome P450 Family 2 Subfamily C Member 19 (CYP2C19) small molecule antagonists: luciferase reporter qHTS assay (AID 1671197); further: nearly all actives have a fitted effect of over 65% in size
Details: P450-Glo CYP2C19 enzyme, luciferin luminescence, 1 h; series mostly up to 115 µM; activity change, negative = inhibition: at the top concentration
Outline: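 Relative luminescence units recorded 20 min after the detection reagent stopped a 1 h, 37C CYP2C19 reaction on proluciferin substrate, which was started by NADPH regeneration following 10 min room-temperature compound preincubation; ketoconazole positive control.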
On the % scale 0 is the no-effect control and ±100 the full control effect; potency means the concentration at half of the fitted maximal effect.

Chain of Cytochrome P450 2C19 (Homo sapiens) (P33261 whole entry, looked up): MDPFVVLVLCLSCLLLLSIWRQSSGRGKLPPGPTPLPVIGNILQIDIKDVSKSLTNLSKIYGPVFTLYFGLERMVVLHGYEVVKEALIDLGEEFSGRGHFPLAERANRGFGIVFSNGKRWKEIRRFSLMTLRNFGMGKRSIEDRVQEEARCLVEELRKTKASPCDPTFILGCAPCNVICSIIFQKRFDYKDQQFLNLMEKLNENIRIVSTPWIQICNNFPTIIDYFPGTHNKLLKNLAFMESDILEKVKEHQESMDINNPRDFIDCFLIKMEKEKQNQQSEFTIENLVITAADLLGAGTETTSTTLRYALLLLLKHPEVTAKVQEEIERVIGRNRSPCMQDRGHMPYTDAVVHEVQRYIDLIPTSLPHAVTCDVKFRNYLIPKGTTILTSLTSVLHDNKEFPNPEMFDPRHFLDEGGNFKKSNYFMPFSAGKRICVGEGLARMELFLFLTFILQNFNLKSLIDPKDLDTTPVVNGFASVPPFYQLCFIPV

SMILES	Potency	activity change, negative = inhibition
CCCCc1ccc(N)cc1	39.9 µM (active)	
Oc1ccc2c(c1)OC[C@@H](N1CCC(O)(c3ccc(F)cc3)CC1)[C@H]2O	3.89 µM (active)	
COC(C(=O)O)c1ccccc1 (configuration not stated)		-10.2%
CCOC(=O)Cn1c(=O)sc2cccc(Cl)c21	7.96 µM (active)	
C=CC(=O)N1CCOCC1	35.6 µM (active)	
CC(=O)NC(Cc1ccccc1)C(=O)O (configuration not stated)		0.475% [at 52.9 µM]
Cc1ccccc1Br	79.1 µM (active)	
COc1ccc(N=[N+]([O-])c2ccc(OC)cc2)cc1	19.8 µM (active)	
Cc1ccc(N)cc1[N+](=O)[O-]		-17.4%
CCCCCCCCCCC1CO1 (configuration not stated)		-2.32%
Cc1onc(-c2ccccc2)c1-c1ccc(S(N)(=O)=O)cc1	7.76 µM (active)	
CCOC(=O)Nc1ccc2c(c1)N(C(=O)CCN1CCOCC1)c1ccccc1S2	7.76 µM (active)	
CC(C)CCCCCCN		2.9%
CSc1nc(NC2CC2)nc(NC(C)(C)C)n1	20 µM (active)	
C=CCSCC1Nc2cc(Cl)c(S(N)(=O)=O)cc2S(=O)(=O)N1 (configuration not stated)		3.84% [at 52.9 µM]
CC(=O)CCc1ccc(O)cc1	20 µM (active)	
CC(=O)OC(C)(C)C		-15.8%
c1ccc(SCCSc2ccccc2)cc1	3.53 µM (active)	
O=C(O)c1ccccc1S		-9.57% [at 52.9 µM]
c1ccc(CCCc2ccccn2)cc1	5.64 µM (active)	
NC(=O)c1ncn([C@@H]2O[C@H](CO)[C@@H](O)[C@H]2O)c1O		19.9% [at 52.9 µM]
[O-][N+](=Nc1ccccc1)c1ccccc1	63.3 µM (active)	

Molecular target: Cytochrome P450 2C9 (Homo sapiens) (UniProt P11712)
Experiment: Cytochrome P450 Family 2 Subfamily C Member 9 (CYP2C9) small molecule antagonists: luciferase reporter qHTS assay (AID 1671198); further: nearly all actives have a fitted effect of over 50% in size
Details: P450-Glo CYP2C9 enzyme assay, luciferin luminescence; series mostly up to 115 µM; activity change, negative = inhibition: at the top concentration
Outline: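 CYP2C9 activity was measured with a P450-Glo proluciferin substrate. Enzyme–substrate mix was held with compound for 10 min at room temperature, then NADPH regeneration solution was added for 1 h at 37C. Luciferin product was read as luminescence.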

Chain of Cytochrome P450 2C9 (Homo sapiens) (P11712 whole entry, looked up): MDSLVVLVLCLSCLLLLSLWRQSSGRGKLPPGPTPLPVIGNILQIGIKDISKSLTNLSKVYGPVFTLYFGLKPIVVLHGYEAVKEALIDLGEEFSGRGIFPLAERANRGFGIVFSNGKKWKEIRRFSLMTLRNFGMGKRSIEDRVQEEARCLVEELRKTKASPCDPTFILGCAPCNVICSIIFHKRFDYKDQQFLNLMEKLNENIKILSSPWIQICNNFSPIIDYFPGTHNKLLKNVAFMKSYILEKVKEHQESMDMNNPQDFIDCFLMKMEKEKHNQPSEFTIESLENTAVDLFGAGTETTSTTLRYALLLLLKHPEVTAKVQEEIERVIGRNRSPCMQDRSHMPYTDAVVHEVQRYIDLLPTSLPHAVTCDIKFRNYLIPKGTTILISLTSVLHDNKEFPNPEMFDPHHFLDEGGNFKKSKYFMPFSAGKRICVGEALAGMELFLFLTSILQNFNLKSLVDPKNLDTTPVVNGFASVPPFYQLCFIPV

SMILES	Potency	activity change, negative = inhibition
CCCCc1ccc(N)cc1	44.8 µM (active)	
Oc1ccc2c(c1)OC[C@@H](N1CCC(O)(c3ccc(F)cc3)CC1)[C@H]2O	13.8 µM (active)	
COC(C(=O)O)c1ccccc1 (configuration not stated)		-12.4%
O=C1C(CCS(=O)c2ccccc2)C(=O)N(c2ccccc2)N1c1ccccc1 (configuration not stated)	30.9 µM (active)	
CCOC(=O)Cn1c(=O)sc2cccc(Cl)c21	10 µM (active)	
CCCCCN(CCCCC)C(=O)C(CCC(=O)O)NC(=O)c1ccc(Cl)c(Cl)c1 (configuration not stated)	2.19 µM (active)	
CN(C)CCn1nnnc1SCC1=C(C(=O)O)N2C(=O)[C@@H](NC(=O)Cc3csc(N)n3)[C@H]2SC1		-19.6% [at 53 µM]
C=CC(=O)N1CCOCC1		-9.85%
CC(=O)NC(Cc1ccccc1)C(=O)O (configuration not stated)		7.07% [at 53 µM]
NCCNC(=O)c1ccc(Cl)cn1		2.64% [at 53 µM]
Cc1ccc(N)cc1[N+](=O)[O-]	35.8 µM (active)	
CCCCCCCCCCC1CO1 (configuration not stated)		-5.38%
Cc1onc(-c2ccccc2)c1-c1ccc(S(N)(=O)=O)cc1	13.8 µM (active)	
CCOC(=O)Nc1ccc2c(c1)N(C(=O)CCN1CCOCC1)c1ccccc1S2	15.5 µM (active)	
CC(C)CCCCCCN		-7.88%
CSc1nc(NC2CC2)nc(NC(C)(C)C)n1	35.6 µM (active)	
CC(=O)CCc1ccc(O)cc1		-0.425%
CC(=O)OC(C)(C)C		-7.41%
O=C(O)/C=C/c1ccc(/C=C/C(=O)O)cc1		-16.5% [at 53 µM]
c1ccc(CCCc2ccccn2)cc1	35.6 µM (active)	
NC(=O)c1ncn([C@@H]2O[C@H](CO)[C@@H](O)[C@H]2O)c1O		-0.547% [at 53 µM]

Molecular target: Cytochrome P450 1A2 (Homo sapiens) (UniProt P05177)
Experiment: Cytochrome P450 Family 1 Subfamily A Member 2 (CYP1A2) small molecule antagonists: luciferase reporter qHTS assay (AID 1671199); further: nearly all actives have a fitted effect of over 50% in size
Details: P450-Glo CYP1A2 enzyme, luciferin luminescence, 1 h; series mostly up to 53 µM; activity change, negative = inhibition: at the top concentration
Outline: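 Room-temperature CYP1A2 reaction with proluciferin substrate: compounds added from DMSO, 10 min preincubation, NADPH regeneration for 1 h. Luciferin detection reagent then added; luminescence recorded as RLU.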

Chain of Cytochrome P450 1A2 (Homo sapiens) (P05177 whole entry, looked up): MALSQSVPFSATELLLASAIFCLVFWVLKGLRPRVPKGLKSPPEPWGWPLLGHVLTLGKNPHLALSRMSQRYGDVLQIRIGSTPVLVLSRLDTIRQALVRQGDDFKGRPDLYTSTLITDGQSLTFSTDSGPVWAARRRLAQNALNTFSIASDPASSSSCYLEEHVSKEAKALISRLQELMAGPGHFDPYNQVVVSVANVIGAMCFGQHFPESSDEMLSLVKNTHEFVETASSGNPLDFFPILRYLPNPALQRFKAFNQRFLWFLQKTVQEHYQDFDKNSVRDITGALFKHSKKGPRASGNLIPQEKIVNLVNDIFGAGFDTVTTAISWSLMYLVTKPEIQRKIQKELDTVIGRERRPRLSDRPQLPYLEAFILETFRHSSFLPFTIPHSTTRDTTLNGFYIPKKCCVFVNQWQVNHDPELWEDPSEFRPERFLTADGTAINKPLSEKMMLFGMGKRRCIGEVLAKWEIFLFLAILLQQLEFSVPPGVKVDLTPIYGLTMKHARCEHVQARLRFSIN

SMILES	activity change, negative = inhibition	Potency
CCOC(=O)[C@H](CCc1ccccc1)N[C@@H](C)C(=O)N1CCC[C@H]1C(=O)O	12.3%	
O=S(=O)(c1cccc2cnccc12)N1CCCNCC1	15.4%	
CCCCc1ccc(N)cc1		35.6 µM (active)
Oc1ccc2c(c1)OC[C@@H](N1CCC(O)(c3ccc(F)cc3)CC1)[C@H]2O		7.76 µM (active)
CCC(C)(C)C1CCC(OC)CC1 (configuration not stated)	-12.8% [at 115 µM]	
COC(C(=O)O)c1ccccc1 (configuration not stated)	-17.6% [at 115 µM]	
O=C1C(CCS(=O)c2ccccc2)C(=O)N(c2ccccc2)N1c1ccccc1 (configuration not stated)	-8.14%	
NS(=O)(=O)c1cc2c(cc1C(F)(F)F)NC(Cc1ccccc1)NS2(=O)=O (configuration not stated)	-18.1%	
CCOC(=O)Cn1c(=O)sc2cccc(Cl)c21		5.03 µM (active)
CCCCCN(CCCCC)C(=O)C(CCC(=O)O)NC(=O)c1ccc(Cl)c(Cl)c1 (configuration not stated)	-10.6%	
CN(C)CCn1nnnc1SCC1=C(C(=O)O)N2C(=O)[C@@H](NC(=O)Cc3csc(N)n3)[C@H]2SC1	-20.3%	
CC(=O)NC(Cc1ccccc1)C(=O)O (configuration not stated)	17.2%	
N[C@@H](CS)C(=O)O	-12.9% [at 115 µM]	
CN(C)C(=O)C(CCN1CCC(O)(c2ccc(Cl)cc2)CC1)(c1ccccc1)c1ccccc1	-0.406%	
COc1ccc(N=[N+]([O-])c2ccc(OC)cc2)cc1		7.03 µM (active)
Cc1ccc(N)cc1[N+](=O)[O-]		8.02 µM (active)
CCCCCCCCCCC1CO1 (configuration not stated)	-12.2% [at 115 µM]	
Cc1onc(-c2ccccc2)c1-c1ccc(S(N)(=O)=O)cc1	-5.5%	
CCOC(=O)Nc1ccc2c(c1)N(C(=O)CCN1CCOCC1)c1ccccc1S2	5.41%	
CC(C)CCCCCCN	-14.3% [at 115 µM]	
CSc1nc(NC2CC2)nc(NC(C)(C)C)n1		2.52 µM (active)
CC(=O)CCc1ccc(O)cc1	-28.6% [at 115 µM]	
CC(=O)OC(C)(C)C	-21% [at 115 µM]	
c1ccc(SCCSc2ccccc2)cc1		31.4 µM (active)
O=C(O)c1ccccc1S	-18.6%	
O=C(O)/C=C/c1ccc(/C=C/C(=O)O)cc1	-12.6%	
c1ccc(CCCc2ccccn2)cc1		22.4 µM (active)
NC(=O)c1ncn([C@@H]2O[C@H](CO)[C@@H](O)[C@H]2O)c1O	13.4%	
[O-][N+](=Nc1ccccc1)c1ccccc1		5.64 µM (active)
